{
  "source": "PubChem BioAssay AID651744",
  "about": "(Broad Institute, 2012)",
  "note": "Hit rate of the full screen: of about 5,600 compounds, about 3,100 (55%) were called active. Not shown: some 3% with an inconclusive outcome. The set was probably picked from earlier hits. A selection follows. Values without a mark were called inactive.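 The calls were made as follows: active = mean loss of cell viability signal at or above a set limit, and enough replicates individually reaching it; inconclusive = meets only the mean limit or only the replicate share; inactive = meets neither condition.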",
  "data": [
    {"test": "viability loss of mouse 3T3 cells – cell-based, cherry-pick, single point, set 2, cytotoxicity control, confirmation (AID 651744);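 also: 0% = median of neutral control wells and 100% = median of positive control wells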", "conditions": "NIH/3T3 viability, CellTiter-Glo ATP luminescence, 90 h; at 24.9 µM; hits give high values", "values": [
      {"smiles": "COc1ccc(C#Cc2ccc([C@H]3[C@H](CO)N4CCCCN(C(=O)Cc5ccccc5)C[C@@H]34)cc2)cc1", "inhibition": "106% (active)"},
      {"smiles": "COc1ccc(-c2ccc([C@H]3[C@H](CO)N4CCCCN(C(=O)Cc5ccncc5)C[C@@H]34)cc2)cc1", "inhibition": "18.4%"},
      {"smiles": "O=C(Cc1cccnc1)N1CCCCN2[C@@H](CO)[C@H](c3ccc(C#CC4CCCC4)cc3)[C@@H]2C1", "inhibition": "105% (active)"},
      {"smiles": "C/C=C/c1ccc([C@H]2[C@H](CO)N3CCCCN(C(=O)Cc4ccncc4)C[C@@H]23)cc1", "inhibition": "3.85%"},
      {"smiles": "O=C(Cc1ccccn1)N1CCCCN2[C@@H](CO)[C@@H](c3ccc(C#Cc4ccccc4)cc3)[C@@H]2C1", "inhibition": "103% (active)"}
    ]}
  ]
}
